Laboratory results taken from PubChem BioAssay AID1159580 (chemical genetic matrix, 2015).
The whole screen tested about 5,500 compounds, of which about 2,000 (36%) were called active. Not shown: some 18% with an inconclusive outcome. No stated cut-off is given here; in the data, active means normalized growth mostly below about 0.91 (no sharp cut-off); inconclusive means no clear call, values can overlap the other calls; inactive means mostly above about 0.92. The list shows a part of the results.

Test: chemical genetic growth profiling, strain panel (AID 1159580);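 further: tested at 20 µM; growth read once vehicle control cultures reached saturation at 30 °C; 1 = growth at the plate median or of vehicle wells; lower values mean less growth of the strain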
Conditions: S. cerevisiae deletion strains, growth OD

Measured: normalized growth

O=C(O)CCC(=O)Nc1ccc(S(=O)(=O)Nc2nccs2)cc1
active: locus YCL011C, strain gbp2, active compounds read low 0.728
inactive: locus YAL021C, strain ccr4, active compounds read low 1 | locus YAL026C, strain drs2, active compounds read low 1 | locus YAL030W, strain snc1, active compounds read low 1.03 | locus YBL061C, strain skt5, active compounds read low 0.994 | locus YBR009C, strain hhf1, active compounds read low 1.02 | locus YBR023C, strain chs3, active compounds read low 0.993 | locus YBR171W, strain sec66, active compounds read low 0.997 | locus YBR231C, strain swc5, active compounds read low 0.996 | locus YBR279W, strain paf1, active compounds read low 0.989 | locus YCL016C, strain dcc1, active compounds read low 0.985 | locus YCL061C, strain MRC1, active compounds read low 0.996 | locus YCL069W, strain vba3, active compounds read low 1 | locus YCR088W, strain abp1, active compounds read low 0.994 | locus YDL005C, strain med2, active compounds read low 0.987 | locus YDL040C, strain nat1, active compounds read low 0.999 | locus YDR001C, strain nth1, active compounds read low 1 | locus YDR069C, strain doa4, active compounds read low 1 | locus YDR137W, strain rgp1, active compounds read low 0.989 | locus YDR159W, strain sac3, active compounds read low 0.922 | locus YDR195W, strain ref2 0.967 | locus YDR297W, strain sur2, active compounds read low 1.01 | locus YDR334W, strain swr1, active compounds read low 0.989 | locus YDR335W, strain msn5, active compounds read low 0.992 | locus YDR392W, strain spt3, active compounds read low 0.912 | locus YEL003W, strain gim4, active compounds read low 1.02 | locus YEL037C, strain rad23, active compounds read low 1.01 | locus YEL061C, strain CIN8 (second series), active compounds read low 1.02 | locus YER015W, strain faa2, active compounds read low 1 | locus YER016W, strain bim1, active compounds read low 0.981 | locus YER111C, strain swi4, active compounds read low 1.01 | locus YER155C, strain BEM2 (second series), active compounds read low 0.981 | locus YFR010W, strain ubp6, active compounds read low 1 | locus YGL167C, strain pmr1, active compounds read low 0.995 | locus YGL173C, strain kem1, active compounds read low 0.987 | locus YGL227W, strain vid30, active compounds read low 0.994 | locus YGL240W, strain doc1, active compounds read low 1 | locus YGL253W, strain hxk2, active compounds read low 1 | locus YHR013C, strain ard1, active compounds read low 0.983 | locus YHR027C, strain rpn1, active compounds read low 0.991 | locus YHR030C, strain SLT2, active compounds read low 1.04 | locus YHR079C, strain IRE1, active compounds read low 1.06 | locus YHR142W, strain chs7, active compounds read low 1 | locus YJL092W, strain hpr5, active compounds read low 1 | locus YJL095W, strain BCK1 (second series), active compounds read low 0.996 | locus YJL095W, strain BCK1, active compounds read low 1.01 | locus YJL115W, strain asf1, active compounds read low 0.997 | locus YJL129C, strain trk1, active compounds read low 0.994 | locus YJL154C, strain vps35, active compounds read low 0.99 | locus YJL164C, strain tpk1, active compounds read low 0.998 | locus YJL166W, strain qcr8, active compounds read low 1 | locus YJL187C, strain SWE1, active compounds read low 1.01 | locus YJR066W, strain TOR1, active compounds read low 0.998 | locus YKL160W, strain elf1, active compounds read low 1.01 | locus YKR026C, strain gcn3, active compounds read low 1 | locus YKR091W, strain srl3, active compounds read low 0.998 | locus YLL001W, strain dnm1, active compounds read low 1.01 | locus YLL026W, active compounds read low 0.987 | locus YLL041C, strain sdh2, active compounds read low 1.01 | locus YLR027C, strain aat2, active compounds read low 1.01 | locus YLR113W, strain HOG1, active compounds read low 1.02 | locus YLR221C, strain rsa3, active compounds read low 1 | locus YLR258W, strain gsy2, active compounds read low 0.993 | locus YLR262C, strain YPT6 (second series), active compounds read low 1.01 | locus YLR320W, strain mms22, active compounds read low 0.976 | locus YLR342W, strain FKS1, active compounds read low 1 | locus YLR357W, strain rsc2, active compounds read low 0.991 | locus YLR370C, strain arc18, active compounds read low 1 | locus YLR384C, strain iki3, active compounds read low 1 | locus YML120C, strain ndi1, active compounds read low 1.02 | locus YMR058W, strain fet3, active compounds read low 1 | locus YMR125W, strain sto1, active compounds read low 0.977 | locus YMR129W, active compounds read low 0.977 | locus YMR205C, strain PFK2, active compounds read low 0.985 | locus YMR231W, strain pep5, active compounds read low 1 | locus YNL071W, strain lat1, active compounds read low 1.01 | locus YNL183C, strain NPR1, active compounds read low 0.968 | locus YNL209W, strain ssb2, active compounds read low 1 | locus YNL248C, strain rpa49, active compounds read low 1.02 | locus YNL322C, strain KRE1 (second series), active compounds read low 0.966 | locus YNR049C, strain mso1, active compounds read low 0.999 | locus YOR001W, strain rrp6, active compounds read low 0.998 | locus YOR070C, strain gyp1, active compounds read low 0.998 | locus YOR080W, strain dia2, active compounds read low 0.987 | locus YOR083W, strain WHI5, active compounds read low 0.938 | locus YOR106W, strain vam3, active compounds read low 0.979 | locus YOR231W, strain MKK1, active compounds read low 1.07 | locus YOR265W, strain rbl2, active compounds read low 1.01 | locus YOR270C, strain vph1, active compounds read low 1.03 | locus YOR290C, strain snf2, active compounds read low 0.984 | locus YPL051W, strain arl3, active compounds read low 0.995 | locus YPL078C, strain atp4, active compounds read low 0.984 | locus YPL106C, strain sse1, active compounds read low 0.944 | locus YPL240C, strain hsp82, active compounds read low 0.995 | locus YPL256C, strain CLN2, active compounds read low 1.01
